TLR9-MyD88 inh: inhibitors of TLR9-MyD88 association in cells, primary screen, cell-based, CHO, BLA complementation, fluorescence; Toll-like receptor 9 (Homo sapiens) + Myeloid differentiation primary response protein …; inhibition, % at 4.98 µM; CCF4 FRET ratio; 0.21% of 340,000 active;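 active = inhibition above the mean over all tested compounds plus 3 SD, cut at about 21% in these data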;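 note: 0% = DMSO only wells and 100% = clavulanate BLA inhibitor control wells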
TLR4 MyD88 comp: inhibitors of TLR4-MyD88 association in cells, primary screen, cell-based, HeLa CL3-4, BLA complementation, FRET ratio; AID 861, 2007; HeLa CL3-4 TLR4/MyD88 BLA complementation; inhibition, % at 8.4 µM; 0.18% of 200,000 active; Toll-like receptor 4 (Homo sapiens) + Myeloid differentiation primary response protein …; in the data active = inhibition above about 25%;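 note: 0% = vehicle and 100% = reference inhibitor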
NOD2-RIPK2 inh: NOD2-RIPK2 binding disruptors in cells, primary screen, fluorescence, CHO cells, BLA complementation. inhibition, % at 4.98 µM. 0.38% of 360,000 active. CCF4 ratio; in the data active = inhibition above about 21%;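 note: 0% = vehicle only and 100% = reference blocker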
CRFBP-R2 block: antagonists of CRF-BP/CRF-R2 complex, primary screen, cell-based, HEK293, calcium dye fluorescence, uHTS | AID 588475, 2011 | CRF-induced calcium fluorescence | inhibition, % at 11.8 µM | 0.59% of 350,000 active;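 active = inhibition of the ligand-induced calcium signal above about 50% at the single tested concentration, limit read from the data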
HTR2A ag: mouse Htr2a agonists via beta-arrestin recruitment, primary screen, cell-based, luminescence. 5-hydroxytryptamine receptor 2A (Mus musculus), P35363. CHO-K1 mHTR2A beta-arrestin complementation; percent of 30 µM serotonin response. activation, % at 7.6 µM. 0.66% of 360,000 active;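 active = activation above a run cutoff, the mean activation of all tested compounds plus 3 SD, cut at about 14% in these data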;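 note: 0% = plate median of compound wells and 100% = 30 µM serotonin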
Target sequence (P35363 whole entry, looked up): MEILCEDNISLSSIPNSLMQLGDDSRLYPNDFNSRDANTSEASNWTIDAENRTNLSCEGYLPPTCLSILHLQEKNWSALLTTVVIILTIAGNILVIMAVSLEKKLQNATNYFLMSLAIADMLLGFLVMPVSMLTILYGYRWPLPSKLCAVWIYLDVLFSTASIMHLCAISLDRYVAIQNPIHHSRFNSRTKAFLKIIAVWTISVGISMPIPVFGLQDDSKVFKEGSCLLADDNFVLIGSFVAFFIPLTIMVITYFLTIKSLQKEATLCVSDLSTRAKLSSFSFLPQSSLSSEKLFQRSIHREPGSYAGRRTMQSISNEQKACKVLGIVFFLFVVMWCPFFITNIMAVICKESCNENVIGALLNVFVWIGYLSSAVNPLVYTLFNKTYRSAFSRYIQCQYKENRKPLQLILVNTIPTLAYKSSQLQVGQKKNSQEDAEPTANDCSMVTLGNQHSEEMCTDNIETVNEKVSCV
ABHD5-PLIN5 inh: ABHD5-PLIN5 interaction inhibitors, primary screen, cell lysate, split luciferase complementation, luminescence; Perilipin-5 (Homo sapiens) + 1-acylglycerol-3-phosphate O-acyltransferase ABHD5 (Homo …; Split G. princeps luciferase complementation, 4 h; inhibition, % at 4 µM; 0.78% of 360,000 active; AID 602281, 2012;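 active = inhibition above the mean inhibition across every tested compound plus 3 SD, cut at about 22% in these data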;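 note: 0% = DMSO only wells and the 100% control is not disclosed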
Numbers without * were called inactive; . = no result given. Only some compounds are listed: those with a hit (about 2.4% of all), similar ones and a draw of the others.

SMILES	TLR9-MyD88 inh	TLR4 MyD88 comp	NOD2-RIPK2 inh	CRFBP-R2 block	HTR2A ag	ABHD5-PLIN5 inh
CCN1CCN(Cc2ccc(NC(=O)c3ccc(C)c(NC(=O)c4cncc(-c5cccs5)c4)c3)cc2C(F)(F)F)CC1	7.0	.	29.3*	-3.6	-9.4	26.4*
Cc1cc2oc(=O)cc(Cn3ccnc3)c2cc1O	-21.8	.	-1.4	1.0	1.8	0.5
CNC(=S)N1CCC(C(=O)c2ccc(Cl)cc2)CC1	-8.0	.	-3.8	-19.0	0.0	-1.2
COc1ccc(-n2c(SCC(=O)Nc3ccc([N+](=O)[O-])cc3OC)nc3ccccc32)cc1	-4.8	-10.9	0.9	30.5	-1.5	2.2
CCc1nc2ccc(C(=O)NCCCn3ccnc3)cn2c1N(C)C(=O)c1cccc(OC)c1	.	.	4.1	.	2.0	9.2
COc1cccc(Cn2c3ccc(NC(=O)CCc4ccc(F)cc4)cc3c(=O)n2C)c1	.	.	-1.5	.	3.7	-3.9
O=C(CNC(=O)c1ccccc1)N/N=C/c1ccc([N+](=O)[O-])s1	-10.8	13.5	4.2	0.8	4.3	-8.5
CCCCn1c(=NC(=O)c2ccco2)c(C(=O)OCC)cc2c(=O)n3ccccc3nc21	-10.0	-2.9	-10.8	14.9	-1.2	28.0*
Cc1nc2ccccc2n1CC(O)COC1CCCCC1 (stereo not drawn)	-4.2	6.2	-3.2	52.9*	2.8	-4.4
O=C(CCn1c(=S)[nH]c2cc3c(cc2c1=O)OCO3)NCCc1ccccc1Cl	-0.6	.	-7.2	3.3	5.9	4.0
CC(=O)Nc1cc(-c2ccoc2)cn2c(-c3ccccc3)cnc12	.	.	2.4	.	-3.1	15.7
COC(=O)c1ccc(OCC(O)CN2C(=O)c3ccccc3S2(=O)=O)cc1 (stereo not drawn)	1.5	-12.4	6.5	58.2*	-0.1	-9.1
COc1ccc2c(C)cc(SCn3nnc4ccccc4c3=O)nc2c1	7.2	9.3	7.4	53.3*	0.3	-7.9
COc1ccc(CN(CCC(c2ccccc2)c2ccc(OC(C)C)cc2)C(=O)CCl)cc1OC (stereo not drawn)	3.8	17.5	13.8	53.3*	7.6	16.6
CC1=CNC(=O)CC(C)(C)C1	.	.	-8.1	.	4.3	3.5
Cc1cc2nc(-c3nnnn3-c3c(C)cccc3C)c(=O)[nH]c2cc1C	.	.	5.6	.	3.9	1.6
CC[C@@H](C)[C@H](NC(=O)OCc1ccccc1)c1nnc([C@@H](NC(=O)OCc2ccccc2)[C@@H](C)CC)o1	-5.2	.	9.3	-3.5	-5.2	-16.4
C[C@@H](CN1CCC[C@H]1CN1C(N)=NC[C@@H]1Cc1ccccc1)N1C[C@@H](Cc2ccccc2)N(CCc2ccc(Cl)c(Cl)c2)C1=N	3.3	.	-0.9	45.5	-10.9	40.5*
COC(=O)c1ccc2nc(C3CCCCC3)c(Cc3cccc(Cl)c3)n2c1	.	.	-11.4	.	-1.1	-3.9
CCC[C@@H](CN1CCC[C@H]1CN1C(N)=NC[C@H]1CC(C)C)N1C[C@@H](Cc2ccccc2)N(CCCC2CCCC2)C1=N	-9.0	.	-13.9	37.2	-3.6	18.8
C=C1CC2(CC(c3ccccc3)OC(c3ccccc3)C2)OC1=O (stereo not drawn)	-4.7	.	2.5	-5.1	-8.2	23.0*
C=CCOC(=O)C(C#N)c1nc2ccccc2nc1N1CCN(c2ccccc2OCC)CC1 (stereo not drawn)	4.8	8.0	-2.4	52.7*	3.2	-3.1
CCOC(=O)c1c(NC(C)=O)sc2c1CCC(C=NCCCN(CC)CC)=C2Sc1ccccc1	4.8	0.3	3.1	6.6	-1.6	48.3*
CCn1cc(C(=O)O)c(=O)c2cc(F)c(N3CCN(C)CC3)cc21	-12.4	-3.5	-4.4	0.6	-0.4	1.7
O=C(Nc1cccc(Cl)c1)c1csc([C@H]2C[C@H](O)[C@@H](CO)O2)n1	.	.	-3.6	.	1.5	-1.9
Cc1ncsc1CCOC(=O)C12CC3CC(CC(C3)C1)C2	2.8	2.8	8.1	0.0	16.1*	4.0
COc1cc(C)nc(NCc2ccccc2)n1	-10.4	11.4	-4.8	12.4	-7.1	-3.7
CCOc1ccc(N(CC(=O)NCC2CCCO2)C(=O)CCC(=O)Nc2nccs2)cc1 (stereo not drawn)	-8.9	0.6	-15.4	51.9*	1.0	-1.8
